{"source": "PubChem BioAssay (EPA / NIEHS)", "key": {"[1]": {"experiment": "CCTE_Mundy_HCI_iCellGluta_NOG_NeuronCount: CCTE's Neurite Outgrowth Assay in iCellGluta cells for Neuron Count, Mundy Lab (AID 2284340; active means hit-call score of the fitted dose curve at least 0.9, where 1 is the maximum;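 further: cells fixed about 48 h after compound addition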)", "how_it_was_run": "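Neuron count read by automated high-content imaging of Hoechst 33342 and betaIII-tubulin/Alexa Fluor-488 labelling in human iPSC glutamatergic neurons. Activity fitted relative to DMSO.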"}, "[2]": {"experiment": "CCTE_Mundy_HCI_iCellGluta_NOG_NeuriteCount: CCTE's Neurite Outgrowth Assay in iCellGluta cells for Neurite Count, Mundy Lab (AID 2284342; active means hit-call score of the fitted dose curve at least 0.9, where 1 is the maximum;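 further: chemical exposure about 48 hours starting 2 hours after plating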)"}, "[3]": {"experiment": "Tanguay_ZF_120hpf_MO24: Oregon State University Tanguay Lab 24 Hour Post-fertilization zebrafish Assay for Mortality (AID 2284389)", "how_it_was_run": "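Dechorionated wild-type zebrafish embryos, 1 per well, statically exposed from 6 hpf at 28C, 0.64% DMSO final. Mortality scored as binary present/absent at 24 hpf by brightfield microscopy, relative to DMSO.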"}, "[4]": {"experiment": "Tanguay_ZF_120hpf_DP24: Oregon State University Tanguay Lab 24 Hour Post-fertilization zebrafish Assay for Delayed Development (AID 2284390)", "how_it_was_run": "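Dechorionated 5D wild-type zebrafish embryos exposed statically from 6 hpf, one per well, 0.64% DMSO final, 28 C, sealed and dark. Developmental progression scored at 24 hpf by brightfield as binary present/absent; dead embryos excluded.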"}, "[5]": {"experiment": "Tanguay_ZF_120hpf_CRAN: Oregon State University Tanguay Lab 120 Hour Post-fertilization zebrafish Assay for Craniofacial Malformation (AID 2284397)", "how_it_was_run": "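Dechorionated Tropical 5D wild-type zebrafish embryos, one per well, were statically exposed from 6 to 120 hpf at 28C in 0.64% DMSO, with 5uM trimethyltin chloride as positive control. Craniofacial malformation was scored present/absent by brightfield microscopy, relative to DMSO.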"}, "[6]": {"experiment": "Tanguay_ZF_120hpf_AXIS: Oregon State University Tanguay Lab 120 Hour Post-fertilization zebrafish Assay for Axial Malformation (AID 2284398)", "how_it_was_run": "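Dechorionated 5D wild-type zebrafish embryos exposed statically, one per well, from 6 to 120 hpf at 28C, 0.64% DMSO. Axial malformation scored as present/absent by brightfield microscopy at 120 hpf; dead embryos not scored.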"}, "[7]": {"experiment": "Tanguay_ZF_120hpf_MUSC: Oregon State University Tanguay Lab 120 Hour Post-fertilization zebrafish Assay for Muscle Malformation (AID 2284401)", "how_it_was_run": "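Dechorionated Tropical 5D wild-type zebrafish embryos exposed statically from 6 to 120 hpf at 28C, one per well, in 0.64% DMSO. Muscle malformation scored present/absent by brightfield microscopy at 120 hpf, fitted against DMSO.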"}, "[8]": {"experiment": "Tanguay_ZF_120hpf_TCHR: Oregon State University Tanguay Lab 120 Hour Post-fertilization zebrafish Assay for Touch Responsive (AID 2284403)", "how_it_was_run": "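Dechorionated Tropical 5D wild-type zebrafish embryos, one per well from 6 hpf, were statically exposed to 120 hpf at 28 °C (0.64% DMSO). Touch response was scored present/absent at 120 hpf and not scored in dead larvae.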"}, "[9]": {"experiment": "CCTE_Padilla_ZF_Score.Craniofacial: CCTE's 144 Hour Post-fertilization zebrafish Assay Score for Craniofacial Malformation, Padilla Lab (AID 2284405)", "how_it_was_run": "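Wild-type zebrafish embryos (with chorions), one per well in 10% Hanks', were dosed at 6–8 hpf in sealed plates and kept at 26C. They were rinsed at 5 dpf. At 6 dpf two blinded assessors scored craniofacial malformations by brightfield stereomicroscopy.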"}, "[10]": {"experiment": "CCTE_Padilla_ZF_Score.Edema: CCTE's 144 Hour Post-fertilization zebrafish Assay Score for Edema Malformation, Padilla Lab (AID 2284406)", "how_it_was_run": "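Wild-type zebrafish embryos, one per well in Hanks' solution, dosed at 6-8 hpf, sealed and reared at 26C on a 14:10 h cycle; rinsed on 5 dpf. At 6 dpf, blinded assessors scored edema by stereomicroscopy.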"}, "SERPINA7 (gene 6906)": {"system": "SERPINA7 (gene 6906)", "experiment": "CCTE_GLTED_hTBG: CCTE's human Thyroxine-binding Globulin (TBG) Inhibition Assay, Great Lakes Toxicology and Ecology Division (GLTED) Lab (AID 2284343; active means hit-call score of the fitted dose curve at least 0.9, where 1 is the maximum;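 further: active chemicals lower fluorescence versus DMSO baseline by displacing probe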)", "how_it_was_run": "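Cell-free binding assay in which human TBG is incubated with test chemical for 2 hours and displacement of the fluorescent probe ANSA is read at 380 nm excitation/475 nm emission. Activity is fitted against DMSO as the negative control.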"}, "[11]": {"experiment": "IUF_NPC1_cytotoxicity_72hr: Cytotoxicity Assessment at 72 hours in the Leibniz Research Institute for Environmental Medicine (IUF) Neural Progenitor Cell Proliferation Assay (NPC1) (AID 2284332; active means hit-call score of the fitted dose curve at least 0.9, where 1 is the maximum;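 further: rising LDH signal means more cytotoxicity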)", "how_it_was_run": "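Single human fetal cortex neural progenitor spheres (GW 16-19, 0.25-0.35 mm) in EGF/FGF proliferation medium were exposed to compound for 72 h at 37C without renewal. Medium LDH release was read as resorufin fluorescence and fitted as gain-of-signal.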"}, "[12]": {"experiment": "TAMU_PeakParms_SingleDonor1434_Asystole: Texas A&M University (TAMU) 1.5-hr Human Induced Pluripotent Stem Cell (iPSC)-derived Cardiomyocytes Calcium (Ca+2) Flux Assay for Cardiotoxicity: Asystole (quiescence of beating) (AID 2284328; active means hit-call score of the fitted dose curve at least 0.9, where 1 is the maximum)", "how_it_was_run": "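Average Ca2+-flux peak frequency (beats/s) was recorded in single-donor iPSC-derived cardiomyocytes after 90 min exposure (0.2–100 uM final, 0.5% DMSO). Asystole POD set as EC95 against DMSO, no preprocessing.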"}}, "note": "Results filed as inconclusive are left out. Activity calls are given as the source filed them. How the source made its calls, unless noted: active means hit-call score of the fitted dose curve at least 0.9, where 1 is the maximum; inactive means score below 0.9."}
{"molecule": "FC(F)(F)C(F)(C(F)(F)F)C(F)(F)C(F)(F)CC1CO1", "note": "(stereo unspecified)", "values": [{"measurement": "outcome", "setting": "[1]", "value": "inactive"}, {"measurement": "outcome", "setting": "[2]", "value": "inactive"}, {"measurement": "outcome", "setting": "[3]", "value": "inactive"}, {"measurement": "outcome", "setting": "[4]", "value": "inactive"}, {"measurement": "outcome", "setting": "[5]", "value": "inactive"}, {"measurement": "outcome", "setting": "[6]", "value": "inactive"}, {"measurement": "outcome", "setting": "[7]", "value": "inactive"}, {"measurement": "outcome", "setting": "[8]", "value": "inactive"}, {"measurement": "outcome", "setting": "[9]", "value": "inactive"}, {"measurement": "outcome", "setting": "[10]", "value": "inactive"}]}
{"molecule": "CCCCc1ccc(O)cc1", "values": [{"measurement": "AC50", "setting": "SERPINA7 (gene 6906)", "value": "63 µM (active)"}]}
{"molecule": "c1ccc(OP(Oc2ccccc2)Oc2ccccc2)cc1", "values": [{"measurement": "outcome", "setting": "SERPINA7 (gene 6906)", "value": "inactive"}]}
{"molecule": "O=C(O)C=CC(F)(C(F)(F)F)C(F)(F)F", "values": [{"measurement": "outcome", "setting": "[1]", "value": "inactive"}, {"measurement": "outcome", "setting": "[2]", "value": "inactive"}, {"measurement": "outcome", "setting": "[3]", "value": "inactive"}, {"measurement": "outcome", "setting": "[4]", "value": "inactive"}, {"measurement": "outcome", "setting": "[5]", "value": "inactive"}, {"measurement": "outcome", "setting": "[6]", "value": "inactive"}, {"measurement": "outcome", "setting": "[7]", "value": "inactive"}, {"measurement": "outcome", "setting": "[8]", "value": "inactive"}, {"measurement": "outcome", "setting": "[9]", "value": "inactive"}, {"measurement": "outcome", "setting": "[10]", "value": "inactive"}]}
{"molecule": "CCCCCCCc1ccc(O)cc1", "values": [{"measurement": "AC50", "setting": "SERPINA7 (gene 6906)", "value": "18.5 µM (active)"}]}
{"molecule": "CCCCOCCOP(=O)(OCCOCCCC)OCCOCCCC", "values": [{"measurement": "outcome", "setting": "[11]", "value": "inactive"}]}
{"molecule": "O=S1(=O)OCC2C(CO1)C1(Cl)C(Cl)=C(Cl)C2(Cl)C1(Cl)Cl", "note": "(stereo unspecified)", "values": [{"measurement": "outcome", "setting": "[11]", "value": "inactive"}]}
{"molecule": "CCC(C)(C)c1ccc(O)cc1", "values": [{"measurement": "AC50", "setting": "SERPINA7 (gene 6906)", "value": "50 µM (active)"}]}
{"molecule": "O=[N+]([O-])c1ccc(Cl)c(Cl)c1", "values": [{"measurement": "outcome", "setting": "SERPINA7 (gene 6906)", "value": "inactive"}]}
{"molecule": "O=C(O)C(F)(F)C(F)(F)C(=O)O", "values": [{"measurement": "outcome", "setting": "[3]", "value": "inactive"}, {"measurement": "outcome", "setting": "[4]", "value": "inactive"}, {"measurement": "outcome", "setting": "[5]", "value": "inactive"}, {"measurement": "outcome", "setting": "[6]", "value": "inactive"}, {"measurement": "outcome", "setting": "[7]", "value": "inactive"}, {"measurement": "outcome", "setting": "[8]", "value": "inactive"}, {"measurement": "outcome", "setting": "[9]", "value": "inactive"}, {"measurement": "outcome", "setting": "[10]", "value": "inactive"}]}
{"molecule": "NC(=O)C(F)(F)C(F)(F)F", "values": [{"measurement": "outcome", "setting": "[3]", "value": "inactive"}, {"measurement": "outcome", "setting": "[4]", "value": "inactive"}, {"measurement": "outcome", "setting": "[5]", "value": "inactive"}, {"measurement": "outcome", "setting": "[6]", "value": "inactive"}, {"measurement": "outcome", "setting": "[7]", "value": "inactive"}, {"measurement": "outcome", "setting": "[8]", "value": "inactive"}, {"measurement": "outcome", "setting": "[9]", "value": "inactive"}, {"measurement": "outcome", "setting": "[10]", "value": "inactive"}]}
{"molecule": "CCOP(=S)(OCC)SCSCC", "values": [{"measurement": "outcome", "setting": "[11]", "value": "inactive"}, {"measurement": "outcome", "setting": "[1]", "value": "inactive"}, {"measurement": "outcome", "setting": "[2]", "value": "inactive"}, {"measurement": "AC50", "setting": "SERPINA7 (gene 6906)", "value": "24.7 µM (active)"}]}
{"molecule": "O=C(O)C(F)(F)OC(F)(F)C(F)(F)OC(F)(F)F", "values": [{"measurement": "outcome", "setting": "[1]", "value": "inactive"}, {"measurement": "outcome", "setting": "[2]", "value": "inactive"}, {"measurement": "outcome", "setting": "[3]", "value": "inactive"}, {"measurement": "outcome", "setting": "[4]", "value": "inactive"}, {"measurement": "outcome", "setting": "[5]", "value": "inactive"}, {"measurement": "outcome", "setting": "[6]", "value": "inactive"}, {"measurement": "outcome", "setting": "[7]", "value": "inactive"}, {"measurement": "outcome", "setting": "[8]", "value": "inactive"}, {"measurement": "outcome", "setting": "[9]", "value": "inactive"}, {"measurement": "outcome", "setting": "[10]", "value": "inactive"}]}
{"molecule": "OCC(F)(F)OC(F)(F)C(F)(F)OC(F)(F)C(F)(F)OC(F)(F)CO", "values": [{"measurement": "AC50", "setting": "SERPINA7 (gene 6906)", "value": "44.1 µM (active)"}, {"measurement": "AC50", "setting": "[3]", "value": "64.9 µM (active)"}, {"measurement": "AC50", "setting": "[4]", "value": "33.3 µM (active)"}, {"measurement": "AC50", "setting": "[5]", "value": "28.9 µM (active)"}, {"measurement": "AC50", "setting": "[6]", "value": "36.7 µM (active)"}, {"measurement": "AC50", "setting": "[7]", "value": "36.7 µM (active)"}, {"measurement": "outcome", "setting": "[8]", "value": "inactive"}, {"measurement": "outcome", "setting": "[9]", "value": "inactive"}, {"measurement": "outcome", "setting": "[10]", "value": "inactive"}]}
{"molecule": "CC(C)(C)c1ccccc1OP(=O)(Oc1ccccc1)Oc1ccccc1", "values": [{"measurement": "outcome", "setting": "[12]", "value": "inactive"}, {"measurement": "outcome", "setting": "[11]", "value": "inactive"}]}
{"molecule": "O=C(O)C(F)(F)OC(F)(F)C(F)(F)OC(F)(F)C(=O)O", "values": [{"measurement": "outcome", "setting": "[1]", "value": "inactive"}, {"measurement": "outcome", "setting": "[2]", "value": "inactive"}, {"measurement": "outcome", "setting": "[3]", "value": "inactive"}, {"measurement": "outcome", "setting": "[4]", "value": "inactive"}, {"measurement": "outcome", "setting": "[5]", "value": "inactive"}, {"measurement": "outcome", "setting": "[6]", "value": "inactive"}, {"measurement": "outcome", "setting": "[7]", "value": "inactive"}, {"measurement": "outcome", "setting": "[8]", "value": "inactive"}, {"measurement": "outcome", "setting": "[9]", "value": "inactive"}, {"measurement": "outcome", "setting": "[10]", "value": "inactive"}]}
{"molecule": "CCOP(=S)(Oc1ccc([N+](=O)[O-])cc1)c1ccccc1", "note": "(stereo unspecified)", "values": [{"measurement": "AC50", "setting": "SERPINA7 (gene 6906)", "value": "1.84 µM (active)"}]}
{"molecule": "CCCCC(CC)COP(=O)(Oc1ccccc1)Oc1ccccc1", "note": "(stereo unspecified)", "values": [{"measurement": "outcome", "setting": "[12]", "value": "inactive"}, {"measurement": "AC50", "setting": "SERPINA7 (gene 6906)", "value": "4.21 µM (active)"}]}
